# Assay results reported in article PMC7862700, “An all-to-all approach to the identification of sequence-specific readers for epigenetic DNA modifications on cytosine”.
# How the values were obtained:
# Assay in all cases: DAPPL (digital affinity profiling via proximity ligation, sequencing); 10 mM Tris-HCl pH 7.5, 50 mM NaCl, 1 mM DTT, 4% glycerol, room temperature, 30 min; GST-TFs on glutathione beads, 16-mer random dsDNA library, 0.1% formaldehyde crosslink after washing; high values mean tight binding
# FLI1 = target: T1, FLI1 (Homo sapiens, UniProt Q01543 1-452); conditions: protein: recombinant; tags: N-terminal GST; dsDNA, one strand shown
# T1 sequence: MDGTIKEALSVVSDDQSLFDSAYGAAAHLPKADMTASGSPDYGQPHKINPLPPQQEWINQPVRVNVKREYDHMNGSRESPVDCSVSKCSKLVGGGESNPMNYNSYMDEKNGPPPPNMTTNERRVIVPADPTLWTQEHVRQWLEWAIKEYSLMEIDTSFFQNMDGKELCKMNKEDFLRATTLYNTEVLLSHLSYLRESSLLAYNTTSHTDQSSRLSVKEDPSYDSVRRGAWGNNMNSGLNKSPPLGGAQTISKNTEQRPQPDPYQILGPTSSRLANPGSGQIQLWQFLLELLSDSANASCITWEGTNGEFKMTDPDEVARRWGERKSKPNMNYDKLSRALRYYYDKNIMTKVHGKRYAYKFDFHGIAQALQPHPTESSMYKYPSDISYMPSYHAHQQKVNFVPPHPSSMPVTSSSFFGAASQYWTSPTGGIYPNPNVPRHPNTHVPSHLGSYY
# Procedure, shortened: (§1)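 GST fusions of human transcription factors were expressed in yeast and captured with glutathione beads. Once given DNA barcodes and pooled alongside a tag-only sample, they were incubated for 30 min at room temperature with 200 nmole of a random double-stranded 16-mer DNA library in Tris/NaCl/DTT/glycerol buffer, then washed, crosslinked (0.1% formaldehyde), proximity-ligated, PCR-amplified and sequenced on an Illumina NextSeq500. The binding signal of each hexamer is its read frequency for a factor divided by its frequency for the tag-only sample.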
# ELK1 = target: T2, ELK1 (Homo sapiens, UniProt P19419 1-428); conditions: protein: recombinant; tags: N-terminal GST; dsDNA, one strand shown
# T2 sequence: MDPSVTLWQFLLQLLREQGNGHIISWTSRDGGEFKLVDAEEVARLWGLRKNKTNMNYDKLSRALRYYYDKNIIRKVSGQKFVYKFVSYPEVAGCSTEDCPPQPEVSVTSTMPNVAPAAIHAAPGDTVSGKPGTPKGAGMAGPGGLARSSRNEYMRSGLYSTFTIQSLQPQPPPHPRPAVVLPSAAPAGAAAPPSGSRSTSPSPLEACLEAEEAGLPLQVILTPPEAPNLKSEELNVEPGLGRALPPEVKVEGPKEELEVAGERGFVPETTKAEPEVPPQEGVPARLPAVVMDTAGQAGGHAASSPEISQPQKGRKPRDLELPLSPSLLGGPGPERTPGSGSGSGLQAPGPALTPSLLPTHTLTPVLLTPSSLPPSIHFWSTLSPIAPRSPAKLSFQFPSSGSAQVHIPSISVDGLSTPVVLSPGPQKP
# Procedure, shortened: as §1
# GABPA = target: T3, GABPA (Homo sapiens, UniProt Q06546 1-454); conditions: protein: recombinant; tags: N-terminal GST; dsDNA, one strand shown
# T3 sequence: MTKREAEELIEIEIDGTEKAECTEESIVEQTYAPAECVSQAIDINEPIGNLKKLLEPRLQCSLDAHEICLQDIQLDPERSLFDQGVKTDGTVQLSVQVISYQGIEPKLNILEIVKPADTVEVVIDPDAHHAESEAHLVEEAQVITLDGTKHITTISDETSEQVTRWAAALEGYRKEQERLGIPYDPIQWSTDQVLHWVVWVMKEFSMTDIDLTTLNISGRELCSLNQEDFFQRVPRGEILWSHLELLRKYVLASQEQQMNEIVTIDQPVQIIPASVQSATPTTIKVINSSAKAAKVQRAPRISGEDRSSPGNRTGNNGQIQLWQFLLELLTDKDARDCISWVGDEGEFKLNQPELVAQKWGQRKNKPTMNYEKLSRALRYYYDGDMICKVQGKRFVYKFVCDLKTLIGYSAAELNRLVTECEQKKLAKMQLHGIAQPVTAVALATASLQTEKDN
# Procedure, shortened: as §1
# ERG = target: T4, ERG (Homo sapiens, UniProt P11308 1-479); conditions: protein: recombinant; tags: N-terminal GST; dsDNA, one strand shown
# T4 sequence: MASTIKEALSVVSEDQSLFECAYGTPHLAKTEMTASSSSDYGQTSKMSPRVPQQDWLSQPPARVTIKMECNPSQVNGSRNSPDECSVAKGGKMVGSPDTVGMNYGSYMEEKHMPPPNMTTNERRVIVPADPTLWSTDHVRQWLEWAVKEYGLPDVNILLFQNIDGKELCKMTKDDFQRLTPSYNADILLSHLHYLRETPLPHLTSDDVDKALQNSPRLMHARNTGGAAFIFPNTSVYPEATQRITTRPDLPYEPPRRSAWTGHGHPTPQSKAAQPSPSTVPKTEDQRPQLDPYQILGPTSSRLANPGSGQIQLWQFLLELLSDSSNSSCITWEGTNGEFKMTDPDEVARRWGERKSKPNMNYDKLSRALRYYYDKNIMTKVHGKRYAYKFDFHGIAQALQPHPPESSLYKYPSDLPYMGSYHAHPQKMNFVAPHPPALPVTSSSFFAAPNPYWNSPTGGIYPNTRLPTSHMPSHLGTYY
# Procedure, shortened: as §1
# ELF1 = ELF1 (Homo sapiens, UniProt P32519 1-619); conditions: protein: recombinant; tags: N-terminal GST; dsDNA, one strand shown
# Chain of ELF1 (P32519 whole entry): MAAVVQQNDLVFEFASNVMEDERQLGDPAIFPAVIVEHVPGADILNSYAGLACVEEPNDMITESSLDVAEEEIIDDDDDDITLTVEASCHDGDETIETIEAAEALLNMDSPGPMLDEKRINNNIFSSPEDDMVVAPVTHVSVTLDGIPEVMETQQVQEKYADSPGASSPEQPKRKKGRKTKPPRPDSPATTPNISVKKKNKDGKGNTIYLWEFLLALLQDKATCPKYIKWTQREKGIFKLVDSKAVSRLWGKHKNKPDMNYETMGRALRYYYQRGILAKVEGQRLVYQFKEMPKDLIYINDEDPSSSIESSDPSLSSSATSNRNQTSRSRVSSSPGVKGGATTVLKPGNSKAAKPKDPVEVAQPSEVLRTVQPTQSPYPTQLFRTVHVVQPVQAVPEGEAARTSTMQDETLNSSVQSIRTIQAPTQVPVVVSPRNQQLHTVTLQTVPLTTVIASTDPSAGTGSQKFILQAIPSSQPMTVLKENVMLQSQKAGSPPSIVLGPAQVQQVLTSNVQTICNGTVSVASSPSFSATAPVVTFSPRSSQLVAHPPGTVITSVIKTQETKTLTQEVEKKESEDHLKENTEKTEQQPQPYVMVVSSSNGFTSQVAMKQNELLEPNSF
# Procedure, shortened: as §1
# EHF = target: T5, EHF (Homo sapiens, UniProt Q9NZC4 1-300); conditions: protein: recombinant; tags: N-terminal GST; dsDNA, one strand shown
# T5 sequence: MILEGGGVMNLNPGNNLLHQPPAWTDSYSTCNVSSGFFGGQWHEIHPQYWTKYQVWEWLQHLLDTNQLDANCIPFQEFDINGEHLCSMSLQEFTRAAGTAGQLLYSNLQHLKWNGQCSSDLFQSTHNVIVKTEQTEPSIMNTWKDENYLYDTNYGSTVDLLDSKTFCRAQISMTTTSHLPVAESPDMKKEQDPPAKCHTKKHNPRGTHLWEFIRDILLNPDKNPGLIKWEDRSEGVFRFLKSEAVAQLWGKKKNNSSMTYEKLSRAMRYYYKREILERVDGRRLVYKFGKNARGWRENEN
# Procedure, shortened: as §1
# SPI1 = SPI1 (Homo sapiens, UniProt P17947 1-270); conditions: protein: recombinant; tags: N-terminal GST; dsDNA, one strand shown
# Procedure, shortened: as §1
# SPIB = SPIB (Homo sapiens, UniProt Q01892 1-262); conditions: protein: recombinant; tags: N-terminal GST; dsDNA, one strand shown
# Chain of SPIB (Q01892 whole entry): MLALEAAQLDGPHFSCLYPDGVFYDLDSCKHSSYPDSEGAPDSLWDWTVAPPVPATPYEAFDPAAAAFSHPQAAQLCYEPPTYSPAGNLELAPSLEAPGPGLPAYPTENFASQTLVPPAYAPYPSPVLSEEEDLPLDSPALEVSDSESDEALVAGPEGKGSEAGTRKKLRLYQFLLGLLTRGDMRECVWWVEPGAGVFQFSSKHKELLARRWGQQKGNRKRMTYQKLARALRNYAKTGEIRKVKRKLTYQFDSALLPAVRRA
# Procedure, shortened: as §1
# ELK3 = target: T6, ELK3 (Homo sapiens, UniProt P41970 1-407); conditions: protein: recombinant; tags: N-terminal GST; dsDNA, one strand shown
# T6 sequence: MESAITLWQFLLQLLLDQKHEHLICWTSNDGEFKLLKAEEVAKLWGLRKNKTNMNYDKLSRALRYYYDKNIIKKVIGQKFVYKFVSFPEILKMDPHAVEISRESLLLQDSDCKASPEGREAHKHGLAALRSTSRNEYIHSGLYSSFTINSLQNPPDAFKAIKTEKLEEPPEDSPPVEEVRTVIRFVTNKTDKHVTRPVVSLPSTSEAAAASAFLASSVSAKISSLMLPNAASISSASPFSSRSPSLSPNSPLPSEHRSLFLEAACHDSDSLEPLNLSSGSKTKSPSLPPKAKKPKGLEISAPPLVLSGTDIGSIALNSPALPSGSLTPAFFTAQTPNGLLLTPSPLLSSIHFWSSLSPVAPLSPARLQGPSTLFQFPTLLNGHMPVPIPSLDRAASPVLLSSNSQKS
# Procedure, shortened: as §1
# FEV = target: T7, FEV (Homo sapiens, UniProt Q99581 1-238); conditions: protein: recombinant; tags: N-terminal GST; dsDNA, one strand shown
# T7 sequence: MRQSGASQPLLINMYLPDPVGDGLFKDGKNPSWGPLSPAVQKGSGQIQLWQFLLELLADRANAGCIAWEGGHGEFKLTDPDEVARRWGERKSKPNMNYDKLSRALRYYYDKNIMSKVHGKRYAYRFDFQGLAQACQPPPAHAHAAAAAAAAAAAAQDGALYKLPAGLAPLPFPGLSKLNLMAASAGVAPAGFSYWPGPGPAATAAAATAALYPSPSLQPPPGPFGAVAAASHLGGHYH
# Procedure, shortened: as §1
# ETV5 = ETV5 (Homo sapiens, UniProt P41161 1-510); conditions: protein: recombinant; tags: N-terminal GST; dsDNA, one strand shown
# Chain of ETV5 (P41161 whole entry): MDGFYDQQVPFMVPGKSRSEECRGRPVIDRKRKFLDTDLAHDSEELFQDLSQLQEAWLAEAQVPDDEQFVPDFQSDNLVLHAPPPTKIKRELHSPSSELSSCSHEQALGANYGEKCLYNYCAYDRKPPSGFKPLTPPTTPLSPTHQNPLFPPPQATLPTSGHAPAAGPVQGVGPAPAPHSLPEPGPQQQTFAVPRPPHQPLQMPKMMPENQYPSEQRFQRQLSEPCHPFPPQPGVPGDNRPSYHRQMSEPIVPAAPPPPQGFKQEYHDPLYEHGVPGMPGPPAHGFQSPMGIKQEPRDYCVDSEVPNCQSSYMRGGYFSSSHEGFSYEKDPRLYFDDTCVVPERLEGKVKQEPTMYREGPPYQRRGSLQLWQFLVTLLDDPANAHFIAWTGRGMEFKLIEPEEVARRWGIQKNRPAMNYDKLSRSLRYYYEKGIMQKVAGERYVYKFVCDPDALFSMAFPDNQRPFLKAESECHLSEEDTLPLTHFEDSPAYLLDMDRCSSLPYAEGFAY
# Procedure, shortened: as §1
# HSF1 = HSF1 (Homo sapiens, UniProt Q00613 1-529); conditions: protein: recombinant; tags: N-terminal GST; chain copies: 3; dsDNA, one strand shown
# Chain of HSF1 (Q00613 whole entry): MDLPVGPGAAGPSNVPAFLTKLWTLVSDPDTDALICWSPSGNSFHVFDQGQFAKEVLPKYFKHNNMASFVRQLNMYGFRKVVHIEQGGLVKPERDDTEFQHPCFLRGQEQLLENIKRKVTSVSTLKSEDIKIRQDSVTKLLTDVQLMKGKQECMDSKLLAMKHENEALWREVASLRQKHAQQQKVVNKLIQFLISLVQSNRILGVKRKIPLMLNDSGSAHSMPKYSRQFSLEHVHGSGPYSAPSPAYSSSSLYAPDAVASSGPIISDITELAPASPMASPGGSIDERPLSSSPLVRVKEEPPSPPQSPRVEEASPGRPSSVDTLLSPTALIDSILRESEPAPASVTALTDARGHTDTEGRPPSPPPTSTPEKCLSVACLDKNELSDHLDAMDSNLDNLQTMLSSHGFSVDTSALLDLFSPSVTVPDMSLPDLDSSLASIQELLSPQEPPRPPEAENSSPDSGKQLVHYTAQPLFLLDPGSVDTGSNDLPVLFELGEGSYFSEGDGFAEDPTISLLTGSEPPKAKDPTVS
# Procedure, shortened: as §1
# SPIC = target: T8, SPIC (Homo sapiens, UniProt Q8N5J4 1-248); conditions: protein: recombinant; tags: N-terminal GST; dsDNA, one strand shown
# T8 sequence: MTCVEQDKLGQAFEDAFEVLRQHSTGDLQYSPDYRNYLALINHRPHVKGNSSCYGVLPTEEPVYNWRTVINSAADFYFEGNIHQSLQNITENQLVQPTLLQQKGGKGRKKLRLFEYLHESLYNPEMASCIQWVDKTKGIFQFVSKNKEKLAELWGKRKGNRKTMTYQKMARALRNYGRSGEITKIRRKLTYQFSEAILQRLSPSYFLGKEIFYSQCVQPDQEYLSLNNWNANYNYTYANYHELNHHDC
# Procedure, shortened: as §1
# ELF4 = ELF4 (Homo sapiens, UniProt Q99607 1-663); conditions: protein: recombinant; tags: N-terminal GST; dsDNA, one strand shown
# Chain of ELF4 (Q99607 whole entry): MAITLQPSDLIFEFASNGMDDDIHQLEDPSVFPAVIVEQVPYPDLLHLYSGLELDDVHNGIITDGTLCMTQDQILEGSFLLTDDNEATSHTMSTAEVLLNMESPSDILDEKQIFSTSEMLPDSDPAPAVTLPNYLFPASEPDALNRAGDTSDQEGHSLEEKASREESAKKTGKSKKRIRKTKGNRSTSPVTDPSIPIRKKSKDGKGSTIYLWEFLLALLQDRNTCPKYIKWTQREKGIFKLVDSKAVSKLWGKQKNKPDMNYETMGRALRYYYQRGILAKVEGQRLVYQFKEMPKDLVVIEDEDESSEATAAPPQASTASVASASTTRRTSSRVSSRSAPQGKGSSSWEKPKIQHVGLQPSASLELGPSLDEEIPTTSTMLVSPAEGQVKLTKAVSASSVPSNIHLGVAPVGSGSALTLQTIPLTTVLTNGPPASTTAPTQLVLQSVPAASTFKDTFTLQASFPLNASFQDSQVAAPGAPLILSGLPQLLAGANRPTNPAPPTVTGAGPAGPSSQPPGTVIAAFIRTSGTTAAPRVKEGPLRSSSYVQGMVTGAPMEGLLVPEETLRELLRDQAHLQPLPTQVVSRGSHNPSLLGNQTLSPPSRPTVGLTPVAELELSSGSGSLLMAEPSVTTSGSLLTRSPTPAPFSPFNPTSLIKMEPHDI
# Procedure, shortened: as §1
# ELK4 = target: T9, ELK4 (Homo sapiens, UniProt P28324-2 1-405); conditions: protein: recombinant; tags: N-terminal GST; dsDNA, one strand shown
# T9 sequence: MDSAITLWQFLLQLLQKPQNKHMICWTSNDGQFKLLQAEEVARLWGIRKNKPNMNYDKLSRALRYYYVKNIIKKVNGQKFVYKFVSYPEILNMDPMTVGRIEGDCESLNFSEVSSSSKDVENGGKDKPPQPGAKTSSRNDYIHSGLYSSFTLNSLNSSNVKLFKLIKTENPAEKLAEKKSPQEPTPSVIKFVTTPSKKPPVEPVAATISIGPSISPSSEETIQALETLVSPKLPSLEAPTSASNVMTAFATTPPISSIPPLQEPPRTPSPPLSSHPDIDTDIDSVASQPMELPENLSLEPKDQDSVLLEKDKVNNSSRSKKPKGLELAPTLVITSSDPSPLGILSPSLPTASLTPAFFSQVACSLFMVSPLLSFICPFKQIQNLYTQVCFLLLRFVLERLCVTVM
# Procedure, shortened: as §1
# ETV2 = target: T10, ETV2 (Homo sapiens, UniProt O00321 1-342); conditions: protein: recombinant; tags: N-terminal GST; dsDNA, one strand shown
# T10 sequence: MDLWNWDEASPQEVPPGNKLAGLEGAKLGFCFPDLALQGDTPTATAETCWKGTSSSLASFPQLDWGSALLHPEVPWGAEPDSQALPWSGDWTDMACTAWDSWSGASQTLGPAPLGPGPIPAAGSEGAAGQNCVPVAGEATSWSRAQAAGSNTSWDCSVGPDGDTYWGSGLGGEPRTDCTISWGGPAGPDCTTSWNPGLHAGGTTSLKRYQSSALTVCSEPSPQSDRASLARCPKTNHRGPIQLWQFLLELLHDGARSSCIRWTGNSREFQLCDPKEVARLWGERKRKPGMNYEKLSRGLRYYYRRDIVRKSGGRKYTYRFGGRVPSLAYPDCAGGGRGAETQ
# Procedure, shortened: as §1
# ELF3 = target: T11, ELF3 (Homo sapiens, UniProt P78545 1-371); conditions: protein: recombinant; tags: N-terminal GST; dsDNA, one strand shown
# T11 sequence: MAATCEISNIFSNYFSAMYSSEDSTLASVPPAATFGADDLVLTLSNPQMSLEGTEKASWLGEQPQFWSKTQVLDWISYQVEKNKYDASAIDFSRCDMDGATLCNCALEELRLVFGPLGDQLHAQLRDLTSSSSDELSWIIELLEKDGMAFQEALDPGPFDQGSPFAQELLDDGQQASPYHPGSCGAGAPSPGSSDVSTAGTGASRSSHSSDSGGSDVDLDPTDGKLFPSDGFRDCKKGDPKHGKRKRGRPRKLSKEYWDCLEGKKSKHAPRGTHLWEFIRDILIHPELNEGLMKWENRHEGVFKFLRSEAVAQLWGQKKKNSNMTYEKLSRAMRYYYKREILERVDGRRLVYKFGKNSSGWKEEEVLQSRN
# Procedure, shortened: as §1
# CRX = CRX (Homo sapiens, UniProt O43186 1-299); conditions: protein: recombinant; tags: N-terminal GST; dsDNA, one strand shown
# Chain of CRX (O43186 whole entry): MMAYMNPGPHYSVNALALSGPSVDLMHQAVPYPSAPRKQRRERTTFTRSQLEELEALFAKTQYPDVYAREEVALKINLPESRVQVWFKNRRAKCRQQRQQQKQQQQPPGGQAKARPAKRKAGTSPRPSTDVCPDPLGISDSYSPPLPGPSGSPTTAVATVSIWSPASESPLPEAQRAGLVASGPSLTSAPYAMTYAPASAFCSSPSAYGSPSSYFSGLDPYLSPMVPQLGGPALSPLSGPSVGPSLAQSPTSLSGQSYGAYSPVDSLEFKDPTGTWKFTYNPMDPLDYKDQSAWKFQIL
# Procedure, shortened: as §1
# ETV1 = ETV1 (Homo sapiens, UniProt P50549 1-477); conditions: protein: recombinant; tags: N-terminal GST; dsDNA, one strand shown
# Chain of ETV1 (P50549 whole entry): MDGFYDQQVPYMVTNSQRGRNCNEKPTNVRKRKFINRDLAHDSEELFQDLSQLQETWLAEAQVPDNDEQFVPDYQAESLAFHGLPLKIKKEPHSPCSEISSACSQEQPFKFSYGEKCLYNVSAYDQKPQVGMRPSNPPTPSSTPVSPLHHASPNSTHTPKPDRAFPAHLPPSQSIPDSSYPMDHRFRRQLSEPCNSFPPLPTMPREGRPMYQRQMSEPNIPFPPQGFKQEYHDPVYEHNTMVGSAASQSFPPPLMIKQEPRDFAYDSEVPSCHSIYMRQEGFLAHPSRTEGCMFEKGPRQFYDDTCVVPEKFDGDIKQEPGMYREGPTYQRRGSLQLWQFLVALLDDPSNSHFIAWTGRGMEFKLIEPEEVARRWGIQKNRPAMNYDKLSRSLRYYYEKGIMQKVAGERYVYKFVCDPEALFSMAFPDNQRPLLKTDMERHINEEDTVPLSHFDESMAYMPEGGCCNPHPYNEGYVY
# Procedure, shortened: as §1
sequence,measurement,setting,value
TATCCT,binding signal,FLI1,"1.7 fold enrichment (6-mer frequency, TF over GST control)"
same,binding signal,ELK1,"1.79 fold enrichment (6-mer frequency, TF over GST control)"
same,binding signal,GABPA,"1.71 fold enrichment (6-mer frequency, TF over GST control)"
same,binding signal,ERG,"1.9 fold enrichment (6-mer frequency, TF over GST control)"
same,binding signal,ELF1,"1.73 fold enrichment (6-mer frequency, TF over GST control)"
same,binding signal,EHF,"1.81 fold enrichment (6-mer frequency, TF over GST control)"
same,binding signal,SPI1,"1.74 fold enrichment (6-mer frequency, TF over GST control)"
same,binding signal,SPIB,"1.8 fold enrichment (6-mer frequency, TF over GST control)"
same,binding signal,ELK3,"1.76 fold enrichment (6-mer frequency, TF over GST control)"
same,binding signal,FEV,"1.94 fold enrichment (6-mer frequency, TF over GST control)"
same,binding signal,ETV5,"1.95 fold enrichment (6-mer frequency, TF over GST control)"
same,binding signal,HSF1,"1.72 fold enrichment (6-mer frequency, TF over GST control)"
same,binding signal,SPIC,"1.87 fold enrichment (6-mer frequency, TF over GST control)"
same,binding signal,ELF4,"1.65 fold enrichment (6-mer frequency, TF over GST control)"
same,binding signal,ELK4,"1.83 fold enrichment (6-mer frequency, TF over GST control)"
same,binding signal,ETV2,"1.93 fold enrichment (6-mer frequency, TF over GST control)"
same,binding signal,ELF3,"1.59 fold enrichment (6-mer frequency, TF over GST control)"
same,binding signal,CRX,"2.28 fold enrichment (6-mer frequency, TF over GST control)"
same,binding signal,ETV1,"1.72 fold enrichment (6-mer frequency, TF over GST control)"
